Screening results (PubChem BioAssay)
BoNT A protease – inhibitors of Botulinum neurotoxin A light chain protease | AID 588499 | 360,000 tested, 0.17% active | inhibition, % at 10 µM | multiplex microsphere protease substrate cleavage, flow cytometry
MazEF act – increases E. coli MazEF RNase cleavage of RNA | 350,000 tested, 0.32% active | FAM/BHQ RNA-DNA oligo cleavage fluorescence, 5 h | activation, % at 20 µM | AID 504720; in the data active means activation above about 50%
Target sequence (P0AE70 whole entry, looked up): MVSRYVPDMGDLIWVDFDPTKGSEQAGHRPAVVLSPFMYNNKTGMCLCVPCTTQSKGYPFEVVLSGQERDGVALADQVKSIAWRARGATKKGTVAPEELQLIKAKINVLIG
BoNT F protease – inhibitors of Botulinum neurotoxin F light chain protease; Multiplex microsphere protease cleavage assay, flow cytometry; inhibition, % at 10 µM; 360,000 tested, 0.22% active; AID 588497; in the data active means inhibition above about 35%, passing the limit was not always enough; inconclusive means no clear call, values can overlap the other calls
Anthrax LF prot – blocks Bacillus anthracis lethal factor protease; P15917; multiplex microsphere protease cleavage assay, LF; inhibition, % at 10 µM; 360,000 tested, 0.12% active; AID 588501
Bead autofluor – compound fluorescence in toxin protease inhibitor counterscreen. AID 624483. compound autofluorescence counterscreen, microsphere flow cytometry; stronger effect = higher value. 360,000 tested, 3.1% active. fluorescence intensity (no concentration beside the values); in the data active means fluorescence intensity above about 16000; inconclusive means no clear call, values can overlap the other calls
Hits are given with their value; - = inactive; ? = inconclusive; . = not tested or not shown. Shown are actives, neighbours in structure and some others; about 3.7% of the full set was active somewhere. Unless noted, no stated cut-off is given here; in the data, active means inhibition above about 30%; inconclusive means no clear call, values can overlap the other calls; inactive means below that.

SMILES	BoNT A protease	MazEF act	BoNT F protease	Anthrax LF prot	Bead autofluor
N#Cc1c(NC(=O)c2ccccc2Cl)n(Cc2ccccc2)c2nc3ccccc3nc12	31	-	-	-	-
CCOC(=O)C1=C(C)N(CC(C)C)C(=O)/C1=C\c1cccs1	-	58.8	?	-	-
CCOc1ccccc1Nc1nc(N)nc(CSc2nccc(C)n2)n1	-	-	-	-	-
O=S(=O)(NCc1ccccn1)c1cc(Cl)ccc1Cl	-	-	-	-	?
O=C(NC1CCCCCCC1)C1c2ccccc2C(=O)N1Cc1ccco1 (stereo unspecified)	-	-	-	-	-
Nc1nc(SCCO)[nH]c(=O)c1NC(=O)c1ccco1	-	-	-	-	19769
O=C(NNS(=O)(=O)c1ccc(Br)cc1)c1ccncc1	-	-	-	-	20766
CC(C)(C)c1ccc(OCCCNC2CCCC2)cc1	-	-	-	-	-
CCc1nc(SCC(=O)NNC(=O)C2CCCCC2)c2ccccc2n1	?	-	-	-	21748
CCSCCNC(=O)c1cc(-n2cnnc2)ccc1Cl	?	-	-	-	21120
CC(=O)c1c(C)[nH]c(C(=O)COC(=O)c2ccc(Cl)nc2)c1C	-	-	-	-	-
COc1ccc(NC(=O)Cn2nnc(C(=O)NCc3cccs3)c2N)cc1Cl	-	-	-	-	-
Cc1ccccc1NC(=S)N(C)C1(c2ccccc2Cl)CCCCC1=O (stereo unspecified)	-	-	-	-	23061
O=C(CCc1nnc(CCC2CCCCC2)o1)NCCc1cccnc1	-	-	-	-	-
Cc1ccc(CN2C(=O)CSC2c2ccc(F)cc2)cc1 (stereo unspecified)	-	-	-	-	-
CCCCn1c(O)c(C(CC)=NCc2ccc(F)cc2)c(=O)[nH]c1=O	-	-	-	-	?
Cc1ccc(Cl)cc1NC(=S)NN	-	-	-	-	-
Cn1ccnc1SCc1ccc([N+](=O)[O-])cc1	?	-	-	-	19757
NC(=O)CSc1nnnn1-c1ccccc1Cl	-	-	-	-	-
O=C(CN1C(=O)c2cccc3cccc1c23)NCc1ccc2c(c1)OCO2	?	-	-	-	23642
Cc1nnsc1C(=O)Nc1ccccc1	-	-	-	-	-
O=C(Nc1ccc2c(c1)OCCO2)c1ccccc1F	-	-	-	-	-
CCC(CC)NC(=O)COc1ccc(OC)cc1C=O	-	-	-	-	-
CCC1Oc2ccccc2N(CC(=O)NC2CCCCC2)C1=O (stereo unspecified)	-	-	-	-	-
CCOC(=O)CSc1cc(C)nc(NC(C)=O)n1	?	-	-	-	19697
SMILES	BoNT A protease	MazEF act	BoNT F protease	Anthrax LF prot	Bead autofluor
O=C(CCc1ccc(S(=O)(=O)NCCc2ccccc2)cc1)NCc1ccc2c(c1)OCO2	-	-	-	-	24716
CN(C)c1ccc(NC(=O)c2sc(SCC(=O)Nc3nccs3)nc2N)cc1	-	-	-	-	23476
Cc1nnc(C)c2c(C)n(C(C)c3ccccc3)c(C)c12 (stereo unspecified)	-	-	-	-	-
C[C@@H](NC(=O)[C@@H]1Cc2ccccc2CN1)C(=O)Nc1ccc2c(c1)OCO2	-	-	-	-	-
CCn1c(=O)cc(SCC(=O)NCCCN2CCN(c3ccc(F)cc3)CC2)c2ccccc21	-	-	-	-	20024
Cc1cc(CC(C)C)n(-c2nc3ccccc3c(=O)n2OCC(N)=O)n1	-	-	?	-	-
Cn1c(SCC(=O)NCc2ccc3c(c2)OCO3)nnc1-c1c[nH]c2ccccc12	?	-	-	-	16863
COc1ccc(Oc2nc3ccccc3n(C)c2=O)cc1	-	-	-	-	16246
CCc1ccc(OCC(=O)Nc2cc(S(=O)(=O)CC)ccc2O)cc1	-	-	-	-	17897
CCOC(=O)/C(=C/c1c[nH]c2ccccc12)NC(C)=O	-	-	-	-	19612
CC[C@H](C)NC(=O)CCCCCn1c(=S)[nH]c2c([nH]c3ccc(OC)cc32)c1=O	-	-	-	-	-
CCOC(=O)c1nnn(-c2nonc2N)c1CSc1nnc(N)s1	-	-	-	-	-
C1CCN(c2nc3nonc3nc2N2CCCCC2)CC1	-	-	-	-	24347
CCOC(=O)C(Cc1c(F)cccc1F)(NC(C)=O)C(=O)OCC	-	-	-	-	21936
Cc1ccc(NC(=O)CN2C(=O)NC3(CCc4ccccc43)C2=O)cc1 (stereo unspecified)	-	-	-	-	-
CC(NC(=O)c1cc(-c2cccs2)on1)c1ccccc1 (stereo unspecified)	?	-	-	-	16362
CN(C(=O)c1ccc(Cl)nc1)C1(c2ccccc2Cl)CCCCC1=O (stereo unspecified)	-	-	-	-	-
Cc1cc(C(=O)N/N=C/c2ccc(-c3ccc([N+](=O)[O-])cc3C)o2)n[nH]1	-	75.4	-	-	-
Cc1cccc(NC(=O)CSc2nnc(-c3cnccn3)n2Cc2ccco2)c1	?	-	-	-	23296
CCN(CC(=O)Nc1ccc(NC(C)=O)cc1)C(=O)/C=C/c1ccc(C)o1	-	-	-	-	-
COc1cccc(N=c2oc3ccccc3cc2-c2nc3ccccc3[nH]2)c1	-	-	54	-	?
O=C(Nc1c(Cl)cc(Cl)cc1C(=O)NCCN1CCOCC1)c1ccc(Cl)cc1Cl	-	-	-	-	16191
Cc1ccc(N2C(=O)NC(=O)/C(=C\c3cccn3C(C)(C)C)C2=O)cc1	-	-	-	-	-
CNc1ccccc1-c1nc2ccccc2n(C)c1=O	-	-	?	-	-
O=c1[nH]c(Nc2ccc(F)cc2)cc2ccccc12	?	-	-	-	23479
SMILES	BoNT A protease	MazEF act	BoNT F protease	Anthrax LF prot	Bead autofluor
C=CCn1c(SCc2cccc3ccccc23)nnc1-c1cccnc1	-	-	-	-	21679
CCN1/C(=C\c2ccc3cc(C)ccc3[n+]2CC)Sc2cc(C)c(C)cc21	42	82	-	-	-
Cc1ccccc1-c1nnn(CC(=O)NCc2ccc3c(c2)OCO3)n1	-	-	-	-	21659
Cc1ccc(OC(=O)c2cccc(S(=O)(=O)N3CCN(C)CC3)c2)c(Br)c1	-	-	-	-	-
Cc1c(C)c2ccc(O[C@@H]3O[C@H](CO)[C@H](O)[C@H](O)[C@H]3O)c(C)c2oc1=O	-	-	-	-	-
CCC(C)(C)NC(=O)CN(Cc1cccs1)C(=O)CNS(=O)(=O)c1ccc(C)cc1	-	-	-	-	16739
CC(=Nc1ccccc1)C1=C(O)C(Cc2ccc(O)cc2)NC1=O (stereo unspecified)	-	-	-	-	-
CNc1ncnc2c1ncn2[C@H]1CN(Cc2ccccc2)C[C@@H](CO)O1	-	.	-	-	-
CN1C(=S)SC(N(O)C(=O)NC2CCCCC2)C1(C)C (stereo unspecified)	?	-	-	-	21404
CCOC(=O)/C(C#N)=C/C=C1\C=Cc2ccccc2N1CC	-	-	178	46	119384
